In the supplement of paper PMC3414501:
Counter-ions that a name gives are not always drawn.

How the values were obtained:
[1] = system: S. cerevisiae SK1 pCDA2-eGFP (USY613), sporulating; assay: CDA2-GFP sporulation assay sensitivity score (z-score vs DMSO controls); higher = stronger inhibition of sporulation, active = hit call of the paper;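 note: active if sensitivity score above 5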
[2] = system: S. cerevisiae NKY1551 his4x/his4B, sporulating; assay: HIS4 meiotic recombination assay sensitivity score (z-score vs DMSO controls); higher = stronger inhibition of sporulation/recombination, active = hit call of the paper;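 note: active if sensitivity score above 5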
[3] = system: S. cerevisiae AD1-9 (efflux-pump deficient), vegetative growth in YPD; assay: growth sensitivity score (doubling time z-score vs DMSO controls); higher = slower growth, strongly negative scores also mark growth inhibition (complete suppression), active = hit call of the paper
Outline: (§1)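 Saccharomyces cerevisiae strains BY4741 and AD1-9 were seeded in rich medium in microtiter plates at an OD600 of 0.065. Compounds were added at a 1:100 dilution of DMSO stock. Optical density was read every 15 min for 24 hours on a Tecan GENios reader. Average doubling time was the time taken to reach a set generation point divided by generation number, and the growth sensitivity score was (compound mean − DMSO-control mean)/DMSO-control SD, using eight DMSO controls per experiment.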

[4] = system: S. cerevisiae BY4741 (wild-type), vegetative growth in YPD; assay: as above
Outline: as §1

Structure (SMILES)	CDA2-GFP sporulation assay sensitivity score [1]	HIS4 meiotic recombination assay sensitivity score [2]	growth sensitivity score [3]	growth sensitivity score [4]
CC(C)NCC(O)c1ccc(NS(C)(=O)=O)cc1 (centres undefined) [Sotalol hydrochloride] (stock concentration (mM, diluted 1:100): 8.8)	-0.03 (inactive)	-0.43 (inactive)	-0.51 (inactive)	-1.04 (inactive)
CC(C)NCC(O)COc1ccc(CCOCC2CC2)cc1 (centres undefined) [Betaxolol hydrochloride] (stock concentration (mM, diluted 1:100): 10)	7.8 (active)	-0.58 (inactive)	-0.35 (inactive)	0.42 (inactive)
CC(=O)O[C@]1(C(C)=O)CC[C@H]2[C@@H]3C=C(C)C4=CC(=O)CC[C@]4(C)[C@H]3CC[C@@]21C [Megestrol acetate] (stock concentration (mM, diluted 1:100): 10)	0.75 (inactive)	-2.67 (inactive)	38.5 (active)	1.27 (inactive)
CCOC(=O)C1=C(C)NC(C)=C(C(=O)OC)C1c1cccc([N+](=O)[O-])c1 (centres undefined) [Nitrendipine] (stock concentration (mM, diluted 1:100): 10)	10.3 (active)	1.41 (inactive)	23.1 (active)	1.09 (inactive)
CNCCCCOc1ccccc1Cc1ccccc1 [Bifemelane] (stock concentration (mM, diluted 1:100): 10)	1.21 (inactive)	9.23 (active)	127 (active)	3.54 (active)
N#Cc1ccc(C(c2ccc(C#N)cc2)n2cncn2)cc1 [Letrozol] (stock concentration (mM, diluted 1:100): 10)	1.08 (inactive)	-0.01 (inactive)	20.4 (active)	-0.45 (inactive)
CCOC(=O)[C@H](CCc1ccccc1)N[C@H]1CCc2ccccc2N(CC(=O)O)C1=O [Benazepril hydrochloride] (stock concentration (mM, diluted 1:100): 9.2)	-1.49 (inactive)	0.2 (inactive)	1.33 (inactive)	1.72 (inactive)
CN1C2CCCC1CC(NC(=O)c1nn(C)c3ccccc13)C2 (centres undefined) [Granisetron hydrochloride] (stock concentration (mM, diluted 1:100): 9)	2.25 (inactive)	0.28 (inactive)	-1.22 (inactive)	-0.57 (inactive)
CC1=C(C(=O)O)N2C(=O)[C@@H](NC(=O)[C@H](N)c3ccccc3)[C@H]2SC1 [Cephalexin monohydrate] (stock concentration (mM, diluted 1:100): 10)	-1.64 (inactive)	-1.5 (inactive)	-0.53 (inactive)	0.27 (inactive)
NNCCc1ccccc1 [Phenelzine sulfate salt] (stock concentration (mM, diluted 1:100): 10)	1.83 (inactive)	-3.78 (inactive)	-0.66 (inactive)	0.3 (inactive)
Nc1ccn([C@@H]2O[C@H](CO)[C@@H](O)[C@@H]2O)c(=O)n1 [Cytarabine] (stock concentration (mM, diluted 1:100): 10)	-0.45 (inactive)	-0.49 (inactive)	-2.83	-0.01 (inactive)
CNS(=O)(=O)Cc1ccc2[nH]cc(CCN(C)C)c2c1 [Sumatriptan succinate] (stock concentration (mM, diluted 1:100): 7.2)	-0.43 (inactive)	-0.69 (inactive)	0.45 (inactive)	-1.56 (inactive)
CC(=O)SCC(Cc1ccccc1)C(=O)NCC(=O)OCc1ccccc1 (centres undefined) [Acetorphan] (stock concentration (mM, diluted 1:100): 10)	0.9 (inactive)	1.65 (inactive)	22.1 (active)	0.93 (inactive)
Cc1[nH]c(=O)c(C#N)cc1-c1ccncc1 [Milrinone] (stock concentration (mM, diluted 1:100): 10.1)	-1.34 (inactive)	-0.23 (inactive)	-2.83	-0.97 (inactive)
CC(=O)O[C@@]12CO[C@@H]1C[C@H](O)[C@@]1(C)C(=O)[C@H](O)C3=C(C)[C@@H](OC(=O)[C@H](O)[C@@H](NC(=O)OC(C)(C)C)c4ccccc4)C[C@@](O)([C@@H](OC(=O)c4ccccc4)[C@H]21)C3(C)C [Docetaxel] (stock concentration (mM, diluted 1:100): 10)	-0.23 (inactive)	-1.69 (inactive)	-0.53 (inactive)	1.16 (inactive)
CC(C)(C#N)c1cc(Cn2cncn2)cc(C(C)(C)C#N)c1 [Anastrozole] (stock concentration (mM, diluted 1:100): 10)	3.64 (inactive)	0.04 (inactive)	-1.94 (inactive)	-0.82 (inactive)

Structure (SMILES)	CDA2-GFP sporulation assay sensitivity score [1]	HIS4 meiotic recombination assay sensitivity score [2]	growth sensitivity score [3]	growth sensitivity score [4]
C[C@]12CCC(=O)C=C1CC[C@@H]1[C@@H]2C(=O)C[C@@]2(C)[C@H]1CC[C@]2(O)C(=O)CO [Cortisone] (stock concentration (mM, diluted 1:100): 10)	2.53 (inactive)	-0.95 (inactive)	0.78 (inactive)	-0.57 (inactive)
CN(C)CCC[C@@]1(c2ccc(F)cc2)OCc2cc(C#N)ccc21 [Escitalopram oxalate] (stock concentration (mM, diluted 1:100): 7.9)	0.99 (inactive)	6.6 (active)	-1.47 (inactive)	0.93 (inactive)
CC[C@H]1OC(=O)[C@H](C)C(=O)[C@H](C)[C@@H](O[C@@H]2O[C@H](C)C[C@H](N(C)C)[C@H]2O)[C@](C)(OC)C[C@@H](C)C(=O)[C@H](C)[C@H]2N(CCCCn3cnc(-c4cccnc4)c3)C(=O)O[C@]12C [Telithromycin] (stock concentration (mM, diluted 1:100): 10)	4.62 (inactive)	0.14 (inactive)	4.79 (active)	0.09 (inactive)
C=C1/C(=C\C=C2/CCC[C@]3(C)[C@@H]([C@H](C)CCCC(C)(C)O)CC[C@@H]23)C[C@@H](O)C[C@@H]1O [Calcitriol] (stock concentration (mM, diluted 1:100): 10)	3.05 (inactive)	2.18 (inactive)	21.1 (active)	-0.32 (inactive)
CCC1=C[C@H]2CN(C1)Cc1c([nH]c3ccccc13)[C@@](C(=O)OC)(c1cc3c(cc1OC)N(C)[C@H]1[C@@](O)(C(=O)OC)[C@H](OC(C)=O)[C@]4(CC)C=CCN5CC[C@]31[C@@H]54)C2 [Vinorelbine bitatrate] (stock concentration (mM, diluted 1:100): 7.2)	1.77 (inactive)	-0.36 (inactive)	-3.29	-1.83 (inactive)
CC[C@H](C)C(=O)O[C@H]1C[C@H](O)C=C2C=C[C@H](C)[C@H](CC[C@@H](O)C[C@@H](O)CC(=O)O)[C@H]21 [Pravastatin sodium] (stock concentration (mM, diluted 1:100): 9.5)	-1.3 (inactive)	-0.46 (inactive)	13.6 (active)	0.4 (inactive)
NC1CCN(c2cccc(Cl)n2)CC1 (stock concentration (mM, diluted 1:100): 10)	13.8 (active)	2.37 (inactive)	-0.47 (inactive)	-0.16 (inactive)
Cc1c(OCC(F)(F)F)ccnc1C[S+]([O-])c1nc2ccccc2[nH]1 (centres undefined) [Lansoprazole] (stock concentration (mM, diluted 1:100): 10.1)	14.2 (inactive)	1.42 (inactive)	2.67 (active)	1.37 (inactive)
CCN1CC(CCN2CCOCC2)C(c2ccccc2)(c2ccccc2)C1=O (centres undefined) [Doxapram hydrochloride] (stock concentration (mM, diluted 1:100): 10.4)	-0.58 (inactive)	1.8 (inactive)	-0.91 (inactive)	-0.29 (inactive)
C[C@H]1COc2c(C3(N)CC3)c(F)cc3c(=O)c(C(=O)O)cn1c23 [Pazufloxacin] (stock concentration (mM, diluted 1:100): 10)	0.17 (inactive)	-0.93 (inactive)	0.07 (inactive)	-1.05 (inactive)
CN(C)CCN(Cc1ccccc1)c1ccccn1 [Tripelennamine hydrochloride] (stock concentration (mM, diluted 1:100): 10)	0.92 (inactive)	8.14 (active)	0.66 (inactive)	1.04 (inactive)
CC(Oc1c(Cl)cccc1Cl)C1=NCCN1 (centres undefined) [Lofexidine hydrochloride] (stock concentration (mM, diluted 1:100): 10)	7.06 (inactive)	1.48 (inactive)	-0.79 (inactive)	0.09 (inactive)
COc1cc(N)c(Cl)cc1C(=O)NC1CCN(CCCOc2ccc(F)cc2)CC1OC (centres undefined) [Cisapride] (stock concentration (mM, diluted 1:100): 10.5)	0.78 (inactive)	-0.37 (inactive)	8.05 (active)	1.35 (inactive)
c1cnc(N2CCN(Cc3ccc4c(c3)OCO4)CC2)nc1 [Piribedil] (stock concentration (mM, diluted 1:100): 9.7)	6.47 (inactive)	-0.82 (inactive)	-3.77	1.65 (inactive)
C[C@H]1O[C@H](O[C@H]2[C@H](O)[C@@H](O)[C@@H](O[C@H]3[C@H](O)[C@@H](O)C(O)O[C@@H]3CO)O[C@@H]2CO)[C@H](O)[C@@H](O)[C@@H]1N[C@H]1C=C(CO)[C@@H](O)[C@H](O)[C@H]1O (some centres undefined) [Acarbose] (stock concentration (mM, diluted 1:100): 10)	0.28 (inactive)	-0.56 (inactive)	-2.1	-1.13 (inactive)
